Screening data (PubChem BioAssay)
MLL CXXC-DNA inh = MLL CXXC-DNA interaction inhibition; Q03164; AID 2662; MLL-CXXC / FITC-HOXA9 DNA fluorescence polarization; Potency, µM (top dose mostly 115 µM), most hits filed as inhibitors; actives 0.037% (n = 290,000); active means well fitted inhibition curve with a large enough effect in the polarisation, with a control signal flat, not every such curve was filed as active; inconclusive means small, poorly fitted or top-dose-only effect, or effect the other way, or a change in a side signal; inactive means no such curve, though single readings can be large or run the other way; the % refers to the polarisation
Target sequence (Q03164 whole entry, looked up): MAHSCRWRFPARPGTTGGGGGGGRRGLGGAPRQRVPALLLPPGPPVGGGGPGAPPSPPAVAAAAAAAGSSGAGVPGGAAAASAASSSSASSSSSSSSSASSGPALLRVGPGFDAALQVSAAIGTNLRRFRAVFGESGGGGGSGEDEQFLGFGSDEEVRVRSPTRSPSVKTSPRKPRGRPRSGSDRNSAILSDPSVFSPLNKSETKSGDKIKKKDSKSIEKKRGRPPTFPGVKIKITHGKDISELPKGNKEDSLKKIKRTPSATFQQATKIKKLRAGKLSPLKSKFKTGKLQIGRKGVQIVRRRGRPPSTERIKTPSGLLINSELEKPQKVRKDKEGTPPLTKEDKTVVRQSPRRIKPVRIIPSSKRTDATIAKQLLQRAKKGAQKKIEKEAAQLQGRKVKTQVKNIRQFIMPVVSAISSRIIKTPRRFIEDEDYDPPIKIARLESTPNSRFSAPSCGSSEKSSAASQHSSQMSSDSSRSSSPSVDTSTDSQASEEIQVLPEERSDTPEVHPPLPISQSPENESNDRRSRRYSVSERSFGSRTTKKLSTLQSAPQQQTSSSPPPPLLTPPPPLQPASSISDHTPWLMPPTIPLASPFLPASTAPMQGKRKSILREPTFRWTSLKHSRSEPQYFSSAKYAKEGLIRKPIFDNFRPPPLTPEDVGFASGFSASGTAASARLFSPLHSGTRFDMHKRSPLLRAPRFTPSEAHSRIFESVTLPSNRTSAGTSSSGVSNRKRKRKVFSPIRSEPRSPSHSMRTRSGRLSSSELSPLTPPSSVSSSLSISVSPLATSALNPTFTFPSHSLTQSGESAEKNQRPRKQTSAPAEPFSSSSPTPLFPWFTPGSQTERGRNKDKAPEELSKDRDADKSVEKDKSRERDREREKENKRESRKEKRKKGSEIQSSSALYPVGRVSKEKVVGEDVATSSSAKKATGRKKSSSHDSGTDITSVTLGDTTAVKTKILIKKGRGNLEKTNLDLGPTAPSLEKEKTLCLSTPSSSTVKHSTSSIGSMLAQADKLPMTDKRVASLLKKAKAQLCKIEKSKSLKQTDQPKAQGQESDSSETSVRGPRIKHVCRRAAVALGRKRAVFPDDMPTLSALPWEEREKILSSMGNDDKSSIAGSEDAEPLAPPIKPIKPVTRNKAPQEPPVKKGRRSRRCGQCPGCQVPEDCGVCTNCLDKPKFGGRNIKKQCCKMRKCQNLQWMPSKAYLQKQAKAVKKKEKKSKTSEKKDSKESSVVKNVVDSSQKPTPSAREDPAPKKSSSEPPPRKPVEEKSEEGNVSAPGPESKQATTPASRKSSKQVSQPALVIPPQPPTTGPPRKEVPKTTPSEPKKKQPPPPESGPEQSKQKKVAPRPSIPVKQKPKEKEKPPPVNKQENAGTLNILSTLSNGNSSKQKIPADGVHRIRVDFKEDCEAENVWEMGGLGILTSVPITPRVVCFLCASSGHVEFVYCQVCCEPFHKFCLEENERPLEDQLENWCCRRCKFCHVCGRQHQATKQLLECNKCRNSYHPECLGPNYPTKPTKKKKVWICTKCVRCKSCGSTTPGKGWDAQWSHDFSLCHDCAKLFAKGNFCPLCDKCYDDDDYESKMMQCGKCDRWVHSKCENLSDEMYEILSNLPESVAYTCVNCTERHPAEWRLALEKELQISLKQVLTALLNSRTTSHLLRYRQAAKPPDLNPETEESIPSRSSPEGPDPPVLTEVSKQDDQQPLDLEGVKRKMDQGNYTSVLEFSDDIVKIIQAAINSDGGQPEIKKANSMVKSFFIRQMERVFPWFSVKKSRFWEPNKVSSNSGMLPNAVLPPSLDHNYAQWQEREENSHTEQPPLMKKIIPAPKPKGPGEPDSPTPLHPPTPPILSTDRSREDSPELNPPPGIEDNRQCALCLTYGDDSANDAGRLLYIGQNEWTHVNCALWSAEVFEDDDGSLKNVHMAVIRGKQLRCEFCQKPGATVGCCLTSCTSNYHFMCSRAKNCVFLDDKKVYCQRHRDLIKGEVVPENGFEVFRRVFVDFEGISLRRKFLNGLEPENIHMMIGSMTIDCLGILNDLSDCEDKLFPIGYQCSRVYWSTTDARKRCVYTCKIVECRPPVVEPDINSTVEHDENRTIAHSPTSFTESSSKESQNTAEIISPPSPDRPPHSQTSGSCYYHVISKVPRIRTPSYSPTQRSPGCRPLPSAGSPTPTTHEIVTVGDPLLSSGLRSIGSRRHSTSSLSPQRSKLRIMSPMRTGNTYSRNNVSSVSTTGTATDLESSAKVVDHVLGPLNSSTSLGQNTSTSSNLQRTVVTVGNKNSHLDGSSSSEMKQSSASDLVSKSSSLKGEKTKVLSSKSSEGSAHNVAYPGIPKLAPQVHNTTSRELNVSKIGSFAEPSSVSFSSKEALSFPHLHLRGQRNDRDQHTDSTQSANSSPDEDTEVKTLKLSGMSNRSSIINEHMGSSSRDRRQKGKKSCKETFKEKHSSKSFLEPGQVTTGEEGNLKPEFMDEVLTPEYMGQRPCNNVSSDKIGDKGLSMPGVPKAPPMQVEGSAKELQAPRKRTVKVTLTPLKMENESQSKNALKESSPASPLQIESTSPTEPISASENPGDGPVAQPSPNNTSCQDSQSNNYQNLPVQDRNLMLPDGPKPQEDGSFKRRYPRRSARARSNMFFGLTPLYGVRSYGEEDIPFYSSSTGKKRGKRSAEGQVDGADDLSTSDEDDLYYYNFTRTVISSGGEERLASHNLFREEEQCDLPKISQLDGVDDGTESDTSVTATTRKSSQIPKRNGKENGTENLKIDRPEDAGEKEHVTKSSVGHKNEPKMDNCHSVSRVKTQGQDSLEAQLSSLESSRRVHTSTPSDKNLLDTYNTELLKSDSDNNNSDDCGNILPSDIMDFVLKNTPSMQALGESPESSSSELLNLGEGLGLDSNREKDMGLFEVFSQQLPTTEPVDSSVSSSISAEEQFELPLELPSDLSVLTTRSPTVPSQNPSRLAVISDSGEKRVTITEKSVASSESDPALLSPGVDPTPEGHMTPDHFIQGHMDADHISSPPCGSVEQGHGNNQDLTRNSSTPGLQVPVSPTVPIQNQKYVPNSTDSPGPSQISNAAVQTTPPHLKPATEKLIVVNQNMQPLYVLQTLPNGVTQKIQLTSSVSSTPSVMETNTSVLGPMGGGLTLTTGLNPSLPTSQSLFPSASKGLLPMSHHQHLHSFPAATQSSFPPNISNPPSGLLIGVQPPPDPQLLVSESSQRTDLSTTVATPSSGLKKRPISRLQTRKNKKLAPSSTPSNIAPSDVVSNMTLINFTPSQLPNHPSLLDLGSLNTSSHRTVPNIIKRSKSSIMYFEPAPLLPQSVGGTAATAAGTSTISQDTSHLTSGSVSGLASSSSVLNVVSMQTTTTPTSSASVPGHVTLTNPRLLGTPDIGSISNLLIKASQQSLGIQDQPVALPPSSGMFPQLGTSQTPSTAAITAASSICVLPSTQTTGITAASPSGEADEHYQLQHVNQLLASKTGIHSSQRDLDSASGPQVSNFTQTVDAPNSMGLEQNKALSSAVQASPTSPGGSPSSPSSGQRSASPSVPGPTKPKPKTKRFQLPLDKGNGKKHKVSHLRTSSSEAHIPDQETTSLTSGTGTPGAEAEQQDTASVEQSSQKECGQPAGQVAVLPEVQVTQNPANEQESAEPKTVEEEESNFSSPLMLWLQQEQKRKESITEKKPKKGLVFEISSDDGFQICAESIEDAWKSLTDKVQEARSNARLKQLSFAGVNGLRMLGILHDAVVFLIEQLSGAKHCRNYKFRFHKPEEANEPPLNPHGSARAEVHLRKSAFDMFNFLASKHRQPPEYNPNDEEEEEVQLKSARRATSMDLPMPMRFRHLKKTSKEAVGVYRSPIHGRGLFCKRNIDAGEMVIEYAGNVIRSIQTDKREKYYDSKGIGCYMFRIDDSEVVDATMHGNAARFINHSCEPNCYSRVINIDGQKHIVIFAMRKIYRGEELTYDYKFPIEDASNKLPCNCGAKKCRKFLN
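Fluorescence polarization: 7 uM MLL-CXXC (stock) preincubated 5 min with compounds, then 50 nM fluorescein-HOX-A9 DNA (stock) added; 30 min ambient. Buffer 50 mM Tris-HCl pH 7.5, 50 mM NaCl, 1 mM DTT, 0.05% BSA.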
Menin MLL FP TR = inhibitors of human menin-MLL interaction, mutant MLL peptide; O00255; Menin + Texas Red MLL mutant peptide, fluorescence polarization; Potency, µM (highest dose often 61.6 µM), hits mostly inhibitors; actives 0.23% (n = 270,000); AID 1768; active means well fitted inhibition curve with a large enough effect in the polarisation, with a control signal flat, not every such curve was filed as active; inconclusive means small, poorly fitted or top-dose-only effect, or effect the other way, or a change in a side signal; inactive means no such curve, though single readings can be large or run the other way; the % refers to the polarisation
ClpP mod = qHTS Assay for Activators of ClpP | ATP-dependent Clp protease proteolytic subunit (Bacillus subtilis (strain 168)), P80244 | purified B. subtilis ClpP, FRET peptide cleavage, 20 min | Potency, µM (highest dose often 57.5 µM) | actives 1.9% (n = 340,000) | AID 651965, 2013; active means well fitted falling curve with a large enough effect; inconclusive means small, poorly fitted or top-dose-only effect; inactive means no such curve, though single readings can be large or run the other way; further: the source files actives as falling curves though it sought activators and does not explain the sign; nearly all actives have a fitted effect of over 65% in size
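FRET quenching reversal measured ClpP activation: 10 microg/mL B. subtilis ClpP at pH 8 with the FRET-FV decapeptide, read at 430 nm after 320 nm excitation. The 20-min minus 0-min signal was scaled between DMSO/no-enzyme wells and ADEP (5.8 microM final).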
Epigenetic derep = epigenetic control regulation, reporter derepression; murine LDR cells, GFP reporter derepression, 30 h; Potency, µM (highest dose often 53.9 µM), most hits filed as activators; actives 0.2% (n = 280,000); AID 1865; active means well fitted activation curve with a large enough effect; inconclusive means small, poorly fitted or top-dose-only effect; further: nearly all actives have a fitted effect of over 60% in size
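Reporter derepression read as number of fluorescent GFP-positive objects, 20-120 um in size, counted by laser-scanning cytometer. Mouse LDR line with an epigenetically silenced CMV-GFP locus; compound incubation 30 h, 37 C.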
PINK1 modulator = PINK1 expression modulation; Potency, µM (highest dose often 76.6 µM), most hits filed as activators; PINK1 immunofluorescence, high-content cytometry, 24 h; actives 0.2% (n = 410,000); active means well fitted activation curve with a large enough effect; inconclusive means small, poorly fitted or top-dose-only effect; cell line not stated here; further: nearly all actives have a fitted effect of over 65% in size
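Measures PINK1 amount and localization on or inside mitochondria by immunofluorescence. Stable cells get compounds at 5 concentrations for 24 hours before fixation and staining; CCCP controls included.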
Menin-MLL FL inh = inhibitors of human menin-MLL interaction, wild-type MLL peptide; FP activity change, % at 61.4 µM; AID 1766; 290,000 tested, under 10 active; Fluorescence polarization, fluorescein-MLL peptide displacement from menin; active means well fitted curve in the direction sought with a large enough effect in the polarisation, not every such curve was filed as active; inconclusive means small, poorly fitted or top-dose-only effect, or effect the other way, or a change in a side signal; inactive means no such curve, though single readings can be large or run the other way; the % refers to the polarisation
Hits are given with their value; n = inactive; u = inconclusive; x = not tested or not shown. A selection: hits, their analogues and other compounds. The true share with any hit is near 1.9%.

SMILES	MLL CXXC-DNA inh	Menin MLL FP TR	ClpP mod	Epigenetic derep	PINK1 modulator	Menin-MLL FL inh
CCN(Cc1ccccc1)C(=O)c1c[nH]c2ccc(S(=O)(=O)N(C)CCC#N)cc2c1=O	n	n	32µM	n	n	n
Cc1cccn2c(=O)c3cc(C#N)c(=N)n(CCN4CCOCC4)c3nc12	n	n	15.8µM	n	n	n
O=C1CCCC2=C1C(c1ccc(O)c(O)c1)Nc1ccc3ccccc3c12 (configuration not stated)	x	x	x	x	n	x
CCOc1cc(Cn2c(-c3ccc(O)c(OCC)c3)nc3ccccc32)ccc1O	x	x	10µM	n	n	x
CCOc1ccc(-n2nc(CO)c(C(=O)NCC(C)O)n2)cc1 (configuration not stated)	x	x	14.1µM	n	n	x
N#Cc1c(N2CCCC2)nc(N)c2c(N)nc(N3CCCC3)cc12	u	u	7.9µM	n	u	n
CCOC(=O)c1c(C)n(C)c2c1cc(OC(C)=O)c1ccccc12	n	n	n	x	n	n
NC(=O)c1c(NC(=O)c2ccccc2)sc2c1CCc1ccccc1-2	n	u	31.6µM	n	n	n
CC(=O)N1c2ccc(S(=O)(=O)NCC3CCC(C(=O)NC4CCCCC4C)CC3)cc2CC1C (configuration not stated)	n	u	n	x	n	n
O/C(=C\c1nc2ccccc2[nH]1)c1cccs1	n	n	x	x	n	n
O=C(Nc1nnc(SCc2cccnc2)s1)C1CC(=O)N(c2ccc(F)cc2)C1 (configuration not stated)	n	x	n	x	n	x
O=C(Cn1cc(S(=O)(=O)Cc2ccccc2F)c2ccccc21)NCc1ccccc1Cl	x	x	n	n	n	x
Cc1csc(CN(C)C(=O)c2sc3ncnc(NCC4CCCO4)c3c2C)n1 (configuration not stated)	x	x	x	x	n	x
COc1ccc(CN2CCOc3ccc(CN4CCC(Oc5cccnc5)CC4)cc3C2)cc1	x	x	x	x	n	x
CCOC(=O)Cc1csc(NC(=O)c2sc3nc4ccc(CC)cc4cc3c2N)n1	n	x	n	u	40µM	u
c1nnc2c3c4c(sc3ncn12)CCCC4	n	n	x	n	x	n
CC(C)CNC(=O)COC(=O)c1cc(Cl)cc(Cl)c1N	n	n	16µM	n	n	n
O=C(Cc1ccccc1)NNC(=O)Nc1ccc(Cl)c(Cl)c1	n	n	x	n	n	n
CCOc1nc(NC(=O)NS(=O)(=O)c2cccc(Cl)c2)nc(-c2ccccc2)n1	n	n	28µM	n	n	n
CC(C)c1ccc(S(=O)(=O)c2nnn3c2nc(NCCc2ccccc2)c2sccc23)cc1	x	x	25µM	n	n	x
CCN(CC)CCN1C(=O)c2ccccc2NC1c1ccc(C)cc1 (configuration not stated)	n	x	31.6µM	n	n	n
O=C(NCC1CCC2(CCN(Cc3cccc4cccnc34)CC2)O1)c1ccco1 (configuration not stated)	x	x	x	x	n	x
Cc1nc(C)c(CC(=O)N2CCOc3ccc(CN4CCOCC4)cc3C2)s1	x	x	x	x	n	x
Cc1cc(=O)n2nc(-c3ccccc3)sc2n1	n	n	u	n	n	n
Cc1ccccc1OCCSc1nc2ccc(NC(=O)c3cccs3)cc2s1	x	x	14µM	n	n	x
SMILES	MLL CXXC-DNA inh	Menin MLL FP TR	ClpP mod	Epigenetic derep	PINK1 modulator	Menin-MLL FL inh
CCN(CC)c1cc2c(cc1F)c(=O)c(S(=O)(=O)c1ccc(C)cc1)cn2Cc1ccc(F)cc1	x	x	12.6µM	n	n	x
COc1cc(CC(=O)Nc2ccc(N3CCOCC3)cc2)cc(OC)c1OC	n	n	x	n	n	n
Cc1ccc(C(C)C)c(OCC(=O)Nc2cccc(NC(=O)c3ccco3)c2)c1	x	x	n	n	n	x
S=c1[nH]nc(-c2cc3ccccc3o2)n1Cc1ccccc1	n	n	3.16µM	n	n	n
CC(C)(C)NC(=O)Cn1nc(C(F)(F)F)c2c1CCCC2	n	n	x	n	n	n
COC(=O)c1cc(Cl)c(NC(=O)/C=C/c2ccc(OC)c(OC)c2)cc1OC	n	n	28.2µM	n	n	n
CCN(CC(=O)NCc1cccs1)C(=O)c1cc(S(=O)(=O)N2CCOCC2)ccc1C	n	n	n	n	n	n
CCN(CC)c1ccc(/C=C/C(=O)C2C(=O)C=C(C)OC2=O)cc1 (configuration not stated)	u	u	x	11.2µM	u	u
CC(=O)Oc1ccc(C(=O)Nc2ccc3c(c2)C(=O)N(CCC(=O)O)C3=O)cc1	n	n	28.2µM	n	n	n
COC(=O)C1=C(C)NC2=C(C(=O)CC(C)(C)C2)C1c1ccsc1 (configuration not stated)	n	n	28.2µM	n	n	n
O=C(NCC1(N2CCCCC2)CCCCC1)c1ccc(-n2cc(NC(=O)c3cccnc3)cn2)cc1	x	x	x	x	n	x
CCCN1C(=O)/C(=C/c2ccc(N3CCCC3)c(C)c2)NC1=S	n	x	n	1µM	n	u
COc1ccc(C2NC(=O)NC3=C2CCc2ccccc23)cc1 (configuration not stated)	n	n	15.8µM	n	n	n
O=C(N/N=C/c1ccc2c(c1)OCO2)c1ccn(Cc2ccc(Cl)cc2)n1	n	x	28.2µM	x	n	x
COC(=O)C1CCN(Cc2ccc3c(c2)CN(C(=O)c2sc(C)nc2C)CCO3)CC1	x	x	x	x	n	x
